# Inconclusive results are not listed. Where a call stands in place of a potency, no number is given. Active and inactive are the calls of the source. Calls come from the whole dose curve; as a rule, active = well fitted inhibition curve with a large enough effect; inconclusive = small, poorly fitted or top-dose-only effect; inactive = flat fitted curve, though single readings scatter.
# Target: Aldehyde dehydrogenase, mitochondrial (Homo sapiens) (UniProt P05091)
# Assay: qHTS for Inhibitors of the Aldehyde Dehydrogenase Family (ALDH2) Primary screen (AID 2061308); note: nearly all actives have a fitted effect of over 55% in size
# Settings: ALDH2 enzyme inhibition qHTS, 1536-well; series mostly up to 56 µM
row,Compound,Potency
1,CCOc1ccc(CCNC(=O)c2ccccn2)cc1OCC,inactive
2,COc1cc(N2CCOCC2)ccc1Nc1ncc(Cl)c(Nc2ccccc2NS(C)(=O)=O)n1,inactive
3,Fc1ccccc1-c1nc(-c2cccc(-c3nn[nH]n3)c2)no1,inactive
4,Cc1ccnc(NC(=S)N2CCN(c3cccc(C(F)(F)F)n3)CC2)c1,inactive
5,Cn1c2cc(Br)sc2c2cnn(Cc3c(F)cccc3Cl)c(=O)c21,inactive
6,CN(C)C1CCN(Cc2cc(COCc3ccccc3)c3cccnc3c2O)C1 (stereo not given),inactive
7,FC(F)(F)c1cc(-c2ccc(CNc3nc(-c4ccccc4C(F)(F)F)nc4ccsc34)cc2)ccn1,inactive
8,O=C(Nc1cncc(-c2ccncc2)c1)c1cccs1,inactive
9,Oc1c(CNc2ccccc2)cc(COCc2ccccc2)c2cccnc12,inactive
10,COc1cccc(-c2nc(-c3cccc(C(=O)O)c3)no2)c1,inactive
11,c1ccc2[nH]c(-c3ccc(NCc4ccc5c(c4)OCCO5)cc3)nc2c1,inactive
12,O=C1CCc2cc(S(=O)(=O)Nc3ccccc3-c3ccccc3)ccc2N1,inactive
13,COc1cccc(CNc2ccc(S(=O)(=O)Nc3ccccn3)cc2)c1O,inactive
14,CC(=O)c1ccc(N2CCN(C(=O)c3ccc4c(c3)CCC(=O)N4)CC2)cc1,inactive
15,Cc1cnc(-c2ccccc2C(F)(F)F)nc1NCc1ccc(-c2cccnc2)cc1,inactive
16,Cc1cc(NCc2ccc(-c3cccnc3)cc2)nc(-c2ccccc2C(C)C)n1,inactive
17,O=C(O)c1ccc(-c2noc(-c3ccccc3Cl)n2)cc1,inactive
18,COc1ccc(-c2ccc3c(N4CCOCC4)nc(N4CC(C)OC(C)C4)nc3n2)cc1CO (stereo not given),inactive
19,COc1ccc2nc(-c3cccc(NC(C)=O)c3)sc2c1,inactive
20,COc1cc(OC)c(C(CC(=O)N2CC(C)CC(C)C2)c2ccc3c(c2)OCO3)c(OC)c1 (stereo not given),inactive

row,Compound,Potency
1,CCCCN(C)C(=O)Cn1nc(-c2ccc(C(C)=O)cc2)ccc1=O,inactive
2,Cc1ccc(-c2cc(C(=O)Nc3ccccn3)c3ccccc3n2)cc1C,inactive
3,COc1ccc(O)c(-c2nc3ccccc3c(=O)n2Cc2ccccc2)c1,inactive
4,CC(C)(C)OC(=O)N1CCN(c2ccc(NCc3ccc(-c4cc(C(F)(F)F)cc(C(F)(F)F)c4)o3)cc2)CC1,inactive
5,COc1ccc(-c2nc(-c3ccc(C(=O)O)cc3)no2)cc1,inactive
6,Cc1nnc(-c2cnn(C)c2N)n1CCCc1ccncc1,inactive
7,O=C(NC(c1ccco1)c1cc(Cl)c2cccnc2c1O)c1cccs1 (stereo not given),inactive
8,O=C(O)c1cccc(-c2noc(-c3ccc(C(F)(F)F)cc3)n2)c1,inactive
9,CCc1ccc(NC(=O)C(=O)NNC(=O)c2cccs2)cc1,inactive
10,C=C1/C(=C/C=C2\CCC[C@]3(C)[C@@H]([C@H](C)/C=C/[C@@H](C)C(C)C)CC[C@@H]23)C[C@@H](O)C[C@@H]1O,inactive
11,O=S(=O)(Nc1cccc2cccnc12)c1ccc2ccccc2c1,inactive
12,O=C(Nc1ccccc1C(=O)O)c1ccccc1,inactive
13,Cc1ccnc(NC(=S)N2CCN(c3ccc(C#N)cc3)CC2)c1,inactive
14,COc1ccc(-c2nc(-c3cccc(C(=O)O)c3)no2)cc1,inactive
15,COc1cc(NS(=O)(=O)c2ccc(C)cc2)c2ncccc2c1,inactive
16,Cc1ccnc(NC(=S)N2CCc3cccc(C(F)(F)F)c3C2)c1,inactive
17,Cc1ccsc1CN(C)c1ncnc2ccc(-c3ccc(C(=O)N(C)C)o3)cc12,inactive
18,CN(C)c1ccc(-c2nc3ccccc3s2)cc1,inactive
19,C=C1/C(=C/C=C2\CCC[C@]3(C)[C@@H]([C@H](C)/C=C/[C@H](O)C4CC4)CC[C@@H]23)C[C@@H](O)C[C@@H]1O,inactive
20,N#Cc1nc(NCC(F)F)c2ncn(-c3cccc(Cl)c3)c2n1,inactive

# — PubChem BioAssay (NCATS)
